Source: PubChem BioAssay (National Center for Advancing Translational Sciences (NCATS))
An excerpt weighted towards active compounds, which were near 11% of everything screened.
PNC inhibitor: perinucleolar compartment assembly inhibition; PC3M PTB-GFP, PNC prevalence imaging, 16 h; hits give low values; activity change (PNC), negative = inhibition, % at 10 µM; 140,000 compounds, 3.1% hits; AID 2417;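 active = readout at or below -70, meaning at least 70% loss of cells showing the perinucleolar compartment, a nuclear body marking cancer cells; inconclusive = readout between -30 and a set limit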;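 note: plate controls were DMSO wells for no effect and camptothecin positive control wells for full effect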
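PC3M cells stably expressing PTB-GFP, 750–1000 cells/well, treated 16 h at 37 °C with compound (23 nl of library stock), in duplicate. After paraformaldehyde fixation and Hoechst stain, imaged at 20x; PNC prevalence scored by image analysis.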
ALDH1A1 inh: ALDH1A1 (human) enzyme inhibition; P00352; 220,000 compounds, 7.3% hits; Potency, µM (titrated, usually from 75.3 µM), for the others: top-dose activity, negative = inhibition, hits mostly inhibitors; Purified ALDH1A1, NADH fluorescence, propionaldehyde substrate; AID 1030; active = well fitted inhibition curve with a large enough effect, not every such curve was filed as active; inconclusive = small, poorly fitted or top-dose-only effect, or another doubt; inactive = no such curve, though single readings can be large or run the other way;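 note: potency is the fitted concentration of half-maximal effect; plate controls were no enzyme wells and a reference inhibitor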
Target sequence (P00352 whole entry, looked up): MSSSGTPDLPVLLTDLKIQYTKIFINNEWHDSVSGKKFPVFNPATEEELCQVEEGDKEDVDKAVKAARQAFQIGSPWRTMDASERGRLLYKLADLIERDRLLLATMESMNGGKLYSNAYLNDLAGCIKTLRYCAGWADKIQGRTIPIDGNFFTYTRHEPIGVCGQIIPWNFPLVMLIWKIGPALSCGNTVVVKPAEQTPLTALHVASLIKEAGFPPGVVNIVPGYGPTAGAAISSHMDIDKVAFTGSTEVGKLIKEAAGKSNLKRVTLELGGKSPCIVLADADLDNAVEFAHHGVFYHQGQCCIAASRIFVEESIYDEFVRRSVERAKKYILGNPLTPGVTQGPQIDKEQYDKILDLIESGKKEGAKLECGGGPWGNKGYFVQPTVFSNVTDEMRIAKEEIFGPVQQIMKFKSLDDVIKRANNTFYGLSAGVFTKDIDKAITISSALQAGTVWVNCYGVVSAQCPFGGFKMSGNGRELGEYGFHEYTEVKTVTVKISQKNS
HTT cytoprotect: cytoprotection in Huntington HTT-Q103 PC12 cell model; PC12 HTT-Q103 induced, cytoprotection, ATP luminescence, 40 h; Potency, µM (titrated, usually from 56.4 µM), for inactives: cytoprotection (ATP increase), most hits filed as activators; 230,000 compounds, 0.14% hits; note: potency is the fitted concentration of half-maximal effect; % of control where 0% means no effect; nearly all actives have a fitted effect of over 45% in size
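Huntington model: PC12 line, ecdysone-inducible HTTQ103 exon1–GFP, tebufenozide 100 nM. Test articles in a dose series. Endpoint luminescence from cellular ATP.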
HttQ103 aggreg: mutant huntingtin aggregation inhibition | PC12 HttQ103-GFP aggregates, Acumen cytometry, 40 h | Potency, µM (highest dose often 46.1 µM), for the others: at the top dose activity change, negative = inhibition, most hits filed as inhibitors | 220,000 compounds, 1.1% hits | AID 1688; note: potency is the fitted concentration of half-maximal effect; % is set by controls: 0 for no effect and ±100 for the full control effect; nearly all actives have a fitted effect of over 60% in size
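Multiplexed with ATP-based cell death, this channel scores GFP aggregates in PC12 cells expressing inducible HTTex1-Q103-GFP. Induction used 100 nM tebufenozide; compounds were tested in concentration series.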
HPGD block: HPGD (human) dehydrogenase inhibition | 150,000 compounds, 4.3% hits | AID 894 | Potency, µM, for inactives: top-dose activity change, negative = inhibition, usual class: inhibitors | purified HPGD, NADH fluorescence kinetic, PGE2 substrate; active = well fitted inhibition curve with a large enough effect, not every such curve was filed as active; inconclusive = small, poorly fitted or top-dose-only effect, or another doubt; inactive = no such curve, though single readings can be large or run the other way; note: potency is the fitted concentration of half-maximal effect; % is set by controls: 0 for no effect and ±100 for the full control effect
Target sequence (P15428 whole entry, looked up): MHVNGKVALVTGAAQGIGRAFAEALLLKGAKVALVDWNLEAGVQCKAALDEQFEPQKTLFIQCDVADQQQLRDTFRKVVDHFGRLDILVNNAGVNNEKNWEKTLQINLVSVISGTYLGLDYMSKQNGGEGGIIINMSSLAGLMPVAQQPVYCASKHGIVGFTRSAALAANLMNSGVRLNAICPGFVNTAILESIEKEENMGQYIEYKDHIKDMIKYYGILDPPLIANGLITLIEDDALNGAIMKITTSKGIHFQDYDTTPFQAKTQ
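NADH formation kinetics: reaction with 30 uM PGE2 and 1 mM NAD+ (final), 20 nM enzyme, Tris-HCl pH 8 with Tween 20, after 15 min compound preincubation at room temperature. Fluorescence change, last versus first of five reads.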
CBFb-RUNX1 inh: CBF-beta/RUNX1 interaction disruption; AlphaScreen CBFb-His/RUNX1-biotin binding, biochemical; Potency, µM (highest dose often 59.8 µM), without a hit: at the highest dose activity, negative = inhibition, actives largely listed as inhibitors; AID 1477; 230,000 tested, under 10 active; Q01196+Q13951; note: % of control where 0% means no effect
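Inhibition was taken as any reduction in AlphaScreen signal from the CBF-beta–RUNX1 pair (His and biotin tags, 30 nM each), measured after compound (15 min) and bead (90 min) incubations at room temperature.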
Active calls of the source: *; ? = inconclusive; . = no result given; ! = not active in a repeat; [ ] = another dose, or the depositor's remark. Unless noted, calls come from the whole dose curve; as a rule, active = well fitted curve in the direction sought with a large enough effect; inconclusive = small, poorly fitted or top-dose-only effect, or another doubt; inactive = no such curve, though single readings can be large; an effect the other way counts as inactive or inconclusive.

SMILES	PNC inhibitor	ALDH1A1 inh	HTT cytoprotect	HttQ103 aggreg	HPGD block	CBFb-RUNX1 inh
CCOC(=O)CSc1nnc(CNC(=O)c2ccc(S(=O)(=O)N3CCCC3)cc2)n1C	25.8	18.9µM*	2.8%[10 µM]	-18.0%	-1.7%	-5.7%
CN(C)c1ncc2nc(-c3cc(F)cc(F)c3)c(=O)n(-c3ccccc3)c2n1	.	17.7%	0.7%	.	.	.
CO[C@@H]1COC(=O)C/C=C\[C@H](C)[C@H](OC)COC(=O)[C@H](C)NC(=O)C/C=C\[C@H]1C	.	-1.6%[13.5 µM]	?	.	.	-2.0%[13.1 µM]
O=C(O)CNC(=O)CC1S/C(=N/N=C2\CSC(=O)N2)NC1=O (stereo not drawn)	.	16.9%	1.9%	-4.3%	.	?
COc1ccccc1/C=c1\sc2nc(-c3cccs3)nn2c1=O	.	.	-10.8%[0.074 µM]	.	.	.
O=C(COC(=O)CCC(=O)c1cccs1)Nc1cccc(S(=O)(=O)N2CCOCC2)c1	?	-48.0%	-26.8%	6.0%	-8.5%	13.4%
COc1ccc(NC(=O)Cc2coc3cc(C)c(C(C)C)cc23)cc1S(=O)(=O)N1CCOCC1	?	22.4µM*	8.9%[10 µM]	-8.2%	-14.3%	6.4%
Cc1ccc(N2C(N)=C(C#N)C3(C(=O)N(C)c4ccccc43)C3=C2CC(C)(C)CC3=O)cc1Cl (stereo not drawn)	?	10.5%	-12.0%	12.4%	-15.4%	0.2%
Cc1cc(C)c2nc3s/c(=C/c4ccccc4)c(=O)n3c2c1	?	3.16µM*	-14.8%	3.8%	5.01µM*	2.3%
COc1ccc(S(=O)(=O)C(C#N)c2nc3ccccc3nc2N2CCC(C)CC2)cc1 (stereo not drawn)	-15.5	17.8µM*	-10.3%	8.5%	-16.0%	-5.1%
CNc1nc(-c2ccc3c(c2)CCN3C(=O)CC(C)(C)C)c(C)s1	.	-13.2%	-53.7%[10 µM]	-8.5%[9.22 µM]	.	-0.2%
CCOc1ccc(N2C(=O)CC(Sc3nc(C)cc(C)c3C#N)C2=O)cc1 (stereo not drawn)	17.5	14.1µM*	17.1%	16.4%	-7.2%	2.3%
COc1ccc(-c2nc3c(c4c2C[C@H](c2ccccc2)OC4)CN(C(=O)NCc2ccco2)CC3)c(C)c1	.	1.78µM*	-7.1%[10 µM]	.	-6.1%	-3.9%[13.1 µM]
CC1=C(\C=C/C(C)=C/C=C\C(C)=C\C(=O)O)C(C)(C)CCC1	.	35.5µM*!	-35.8%	.	-7.3%	15.7%
Cc1ccc(C2N(c3ccc(F)cc3)C(=O)C3CCCN32)cc1 (stereo not drawn)	-10.6	5.8%	-2.3%	23.5%	-11.1%	-3.0%
CNC(=O)CS(=O)CC(=O)Nc1cc(OCCOC)c(Cl)cc1Cl (stereo not drawn)	.	0.9%	15.8%[10 µM]	3.3%[9.22 µM]	.	2.4%
CCCC/C=C/C(NC(=O)c1ccc(C(F)(F)F)cc1)c1ccccc1 (stereo not drawn)	.	-13.1%	-33.2%	.	-17.4%	18.7%
Cc1cc(F)c(F)c(C(=O)N2CCCCC2C)c1Cl (stereo not drawn)	.	5.6%	-33.7%	-10.1%	.	2.1%
COc1ccccc1NC(=O)CN1CCC(n2nnc3cc(F)ccc32)CC1	49.1	3.0%	-10.0%[10 µM]	-24.3%	-3.7%	-2.2%
COc1ccc(/C=C(\C#N)C(N)=O)c(OC)c1	.	-2.8%[13.5 µM]	12.9%[10 µM]	.	-15.7%	.
C=C(C)C1CC=C(C)/C(=N\NC(=O)CNc2cccc3ccccc23)C1 (stereo not drawn)	-2.8	?	21.9%[10 µM]	20.4%	.	-1.2%
Cc1nc2ccccc2nc1-c1ccc(N=[N+]([O-])c2ccc(-c3nc4ccccc4nc3C)cc2)cc1	.	2.0%[13.5 µM]	3.2%[10 µM]	.	-1.0%	.
O=C(NC1CCCC1)c1csc2c1CCCC2	1.8	?	-2.4%	?	15.8µM*	10.4%
O=c1c(Cc2ccccc2)c(O)ccn1CCc1cnc[nH]1	.	21.0%	.	-2.2%	.	2.4%
COc1cccc(-c2nnc3n2N=C(c2ccccc2OC)CS3)c1	.	.	.	.	.	-12.6%
SMILES	PNC inhibitor	ALDH1A1 inh	HTT cytoprotect	HttQ103 aggreg	HPGD block	CBFb-RUNX1 inh
CC1CCN(C(=O)C2CCN(C(=O)c3cc4sccc4n3Cc3ccc(F)cc3)CC2)CC1	7.4	14.1µM*	-18.4%	?	-3.0%	-4.7%
CN(C)c1ncc2nc(-c3ccc(Cl)cc3)c(=O)n(C)c2n1	.	?	-76.5%	.	.	.
COc1ccc2[nH]c(=O)c(CN(Cc3cccs3)C(=S)Nc3cccc(C)c3)cc2c1	-100.0*	?	-25.9%[10 µM]	3.0%	?	3.1%
CCOC(=O)c1c(C)oc2cc(Br)c(OC(C)C(=O)OCC)cc12 (stereo not drawn)	-100.0*	0.3%	-4.5%	?	-23.8%	?
COC(=O)[C@@]1(Cc2ccc(OC)cc2)[C@H]2c3cc(C(=O)N(C)C)n(C)c3C[C@H]2CN1C(=O)c1ccccc1	.	-5.9%	-8.8%	.	-10.2%	24.1%
Cc1noc(C)c1-c1nccc(NCc2cccs2)n1	.	?	-64.4%	.	.	.
CNc1cc([N+](=O)[O-])ccc1N/C=C/C(=O)c1cccs1	51.0	?	25.0%[10 µM]	?	-17.0%	-24.5%
O=C(NC1CCCCCCC1)c1cc(COc2ccc3ncccc3c2)on1	.	?	-55.3%	3.16µM*	.	0.2%
O=C(CN(Cc1ccc(F)cc1)C(=O)CCC(=O)Nc1ccccn1)NCc1ccco1	31.1	7.9%	-8.1%[10 µM]	-1.5%	-13.1%	4.6%
CCN(CC)c1ccc(NC(=O)OC)cc1	80.5	9.1%	12.4%	-24.1%	-12.1%	-4.0%
COc1cc(S(=O)(=O)N(Cc2cccnc2)Cc2ccco2)ccc1-n1cnnn1	39.3	?	12.5%	1.4%	-4.0%	-3.7%
CCOC(=O)c1ccc(NC(=O)N2CCN(c3ccccn3)CC2)cc1	4.9	?	2.1%	0.562µM*	-15.4%	-2.8%
Cc1cc(C)n(C(C[N+](=O)[O-])c2ccc(Cl)cc2)n1 (stereo not drawn)	?	?	10.0%	-11.9%	7.94µM*	-14.2%
N#CCc1c(C#N)c(N)nc(N2CCCC(O)C2)c1C#N (stereo not drawn)	.	3.55µM*	1.7%	-17.6%	.	5.1%
COc1ccc2nc(Nc3nc(CSc4nnnn4-c4ccccc4)cc(=O)[nH]3)nc(C)c2c1	21.3	?	2.3%	25.6%[9.22 µM]	-6.8%	-0.5%
c1ccc(Cn2nnc3c(N4CCc5ccccc5C4)ncnc32)cc1	30.4	?	-9.1%[10 µM]	-27.9%	31.6µM*	-3.7%
C=C1c2ccccc2O[C@H](C(=O)OCC)[C@@H]1CC(C)(C)c1ccccc1	.	-14.5%	13.0%	.	-14.1%	22.0%[89.1 µM]
Cc1nc(C/C(=N\Nc2ccccc2)c2ccc(O)cc2O)cs1	.	3.16µM*	-21.8%	1.9%	.	-4.0%
CCC1(CC)NC(=O)N(CC(=O)Nc2ccc(S(=O)(=O)N3CCOCC3)cc2)C1=O	.	?	.	17.0%	.	7.5%
CN(/C(=N\S(=O)(=O)c1ccccc1)C(F)(F)F)c1ccccc1	25.0	28.2µM*	-22.2%	8.0%	-18.9%	6.9%
O=C1CCC(=O)N1c1cccc(OS(=O)(=O)c2ccccc2)c1	?	0.355µM*	.	2.7%	-6.2%	4.4%
C=C1C(=O)O[C@@H]2[C@H]1[C@@H](OC(=O)/C(C)=C/C)C/C(C)=C\C(=O)/C=C(\C)[C@@H]2O	.	.	?	?	.	2.0%
